Assay results reported in PubChem BioAssay AID1159580 (chemical genetic matrix, 2015).
“And” between values parts separate entries of the source, which are not always exact repeats. Equal values may be shown once. The campaign covered roughly 5,500 compounds. About 2,000 (36%) were called active. Another 18% or so got no clear call; they are omitted. Rule as the data show it: active = normalized growth mostly below about 0.91 (no sharp cut-off); inconclusive = no clear call, values can overlap the other calls; inactive = mostly above about 0.92. The list shows a part of the results.

Experiment: chemical genetic growth profiling, strain panel (AID 1159580);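 also: tested at 20 µM; growth read once vehicle control cultures reached saturation at 30 °C; 1 = growth at the plate median or of vehicle wells; lower values mean less growth of the strain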
Conditions: S. cerevisiae deletion strains, growth OD

Measured: normalized growth

CC(C)CCCC(C)C1CCC2C3C[C@@H](O)[C@@]4(O)C[C@@H](O)CC[C@]4(C)C3CC[C@]12C (stereo partly drawn)
active: locus YAL026C, strain drs2, active compounds read low 0.843 | locus YDR137W, strain rgp1, active compounds read low 0.493 | locus YLR262C, strain YPT6 (second series), active compounds read low 0.502
inactive: locus YAL013W, strain DEP1, active compounds read low 1.01 | locus YAL021C, strain ccr4, active compounds read low 0.951 | locus YAL030W, strain snc1, active compounds read low 0.988 | locus YBL061C, strain skt5, active compounds read low 0.986 | locus YBR009C, strain hhf1, active compounds read low 0.972 | locus YBR021W, strain FUR4, active compounds read low 1.06 | locus YBR023C, strain chs3, active compounds read low 0.994 | locus YBR171W, strain sec66, active compounds read low 1.01 | locus YBR229C, strain ROT2, active compounds read low 1.06 | locus YBR231C, strain swc5, active compounds read low 1.01 | locus YBR279W, strain paf1, active compounds read low 1.03 | locus YCL011C, strain gbp2, active compounds read low 0.997 | locus YCL016C, strain dcc1, active compounds read low 0.984 | locus YCL029C, strain bik1, active compounds read low 1.04 | locus YCL061C, strain MRC1, active compounds read low 0.966 | locus YCL069W, strain vba3, active compounds read low 0.984 | locus YCR088W, strain abp1, active compounds read low 1 | locus YDL005C, strain med2, active compounds read low 0.996 | locus YDL035C, strain GPR1, active compounds read low 1.06 | locus YDL040C, strain nat1, active compounds read low 1.01 | locus YDL074C, strain BRE1, active compounds read low 1.08 | locus YDL101C, strain DUN1, active compounds read low 1.03 | locus YDL134C, strain PPH21, active compounds read low 0.985 | locus YDL185W, strain tfp1, active compounds read low 1.02 | locus YDL192W, strain arf1, active compounds read low 0.999 | locus YDR001C, strain nth1, active compounds read low 1 | locus YDR069C, strain doa4, active compounds read low 0.992 | locus YDR101C, strain arx1, active compounds read low 1.03 | locus YDR150W, strain NUM1, active compounds read low 1.03 | locus YDR162C, strain NBP2, active compounds read low 1.03 | locus YDR195W, strain ref2 1.04 | locus YDR297W, strain sur2, active compounds read low 0.986 | locus YDR318W, strain mcm21, active compounds read low 1.02 | locus YDR334W, strain swr1, active compounds read low 1 | locus YDR335W, strain msn5, active compounds read low 1 | locus YDR388W, active compounds read low 1.01 | locus YDR392W, strain spt3, active compounds read low 0.82 | locus YDR502C, strain sam2, active compounds read low 1.02 | locus YEL003W, strain gim4, active compounds read low 0.974 | locus YEL037C, strain rad23, active compounds read low 1 | locus YEL061C, strain CIN8 (second series), active compounds read low 0.999 | locus YER015W, strain faa2, active compounds read low 0.987 | locus YER016W, strain bim1, active compounds read low 0.994 | locus YER110C, active compounds read low 1.03 | locus YER111C, strain swi4, active compounds read low 0.987 | locus YER155C, strain BEM2 (second series), active compounds read low 0.972 | locus YER155C, strain BEM2, active compounds read low 1 | locus YER167W, strain BCK2, active compounds read low 1.04 | locus YFR010W, strain ubp6, active compounds read low 1 | locus YGL078C, strain dbp3, active compounds read low 1.02 | locus YGL086W, strain mad1, active compounds read low 1.01 | locus YGL167C, strain pmr1, active compounds read low 1 | locus YGL173C, strain kem1, active compounds read low 0.992 | locus YGL227W, strain vid30, active compounds read low 1 | locus YGL240W, strain doc1, active compounds read low 1.02 | locus YGL248W, strain PDE1, active compounds read low 1.02 | locus YGL253W, strain hxk2, active compounds read low 0.996 | locus YGR078C, strain PAC10, active compounds read low 1 | locus YGR135W, strain pre9, active compounds read low 0.99 | locus YGR252W, strain gcn5, active compounds read low 0.993 | locus YHR013C, strain ard1, active compounds read low 1 | locus YHR027C, strain rpn1, active compounds read low 0.991 | locus YHR030C, strain SLT2, active compounds read low 1.02 and 1.06 | locus YHR079C, strain IRE1 (second series), active compounds read low 1.01 | locus YHR079C, strain IRE1, active compounds read low 1.04 | locus YHR094C, strain hxt1, active compounds read low 1.02 | locus YHR129C, strain ARP1, active compounds read low 1.03 | locus YHR142W, strain chs7, active compounds read low 1.02 | locus YHR200W, strain rpn10, active compounds read low 1.02 | locus YIL066C, strain RNR3, active compounds read low 1.02 | locus YIL073C, strain SPO22, active compounds read low 1.04 | locus YIL125W, strain kgd1, active compounds read low 1.02 | locus YIR030C, strain dcg1, active compounds read low 1.01 | locus YJL092W, strain hpr5, active compounds read low 1.01 | locus YJL095W, strain BCK1 (second series), active compounds read low 0.998 | locus YJL095W, strain BCK1, active compounds read low 0.981 and 1.05 | locus YJL115W, strain asf1, active compounds read low 0.994 | locus YJL129C, strain trk1, active compounds read low 1.01 | locus YJL134W, strain LCB3, active compounds read low 1.03 | locus YJL154C, strain vps35, active compounds read low 1 | locus YJL164C, strain tpk1, active compounds read low 0.99 | locus YJL166W, strain qcr8, active compounds read low 0.98 | locus YJL168C, strain set2, active compounds read low 1.01 | locus YJL187C, strain SWE1 (second series), active compounds read low 1.02 | locus YJL187C, strain SWE1, active compounds read low 1 | locus YJR043C, strain POL32, active compounds read low 1.03 | locus YJR066W, strain TOR1, active compounds read low 1.01 | locus YKL009W, strain mrt4, active compounds read low 0.971 | locus YKL068W, active compounds read low 1.01 | locus YKL085W, strain MDH1 (second series), active compounds read low 1.01 | locus YKL085W, strain MDH1, active compounds read low 1.01 | locus YKL160W, strain elf1, active compounds read low 0.998 | locus YKR001C, strain vps1, active compounds read low 1.05 | locus YKR026C, strain gcn3, active compounds read low 1 | locus YKR091W, strain srl3, active compounds read low 1 | locus YLL001W, strain dnm1, active compounds read low 0.949 | locus YLL026W, active compounds read low 0.995 | locus YLL041C, strain sdh2, active compounds read low 1 | locus YLR027C, strain aat2, active compounds read low 0.989 | locus YLR039C, strain RIC1, active compounds read low 0.777 | locus YLR058C, strain SHM2, active compounds read low 1.02 | locus YLR102C, strain apc9, active compounds read low 1.01 | locus YLR113W, strain HOG1, active compounds read low 1.06 | locus YLR221C, strain rsa3, active compounds read low 0.976 | locus YLR258W, strain gsy2, active compounds read low 0.975 | locus YLR262C, strain YPT6, active compounds read low 0.78 | locus YLR268W, strain sec22, active compounds read low 1.05 | locus YLR320W, strain mms22, active compounds read low 0.941 | locus YLR330W, strain CHS5, active compounds read low 1 | locus YLR342W, strain FKS1 (second series), active compounds read low 1.03 | locus YLR342W, strain FKS1, active compounds read low 0.986 | locus YLR357W, strain rsc2, active compounds read low 1.01 | locus YLR370C, strain arc18, active compounds read low 1 | locus YLR371W, strain rom2, active compounds read low 1.02 | locus YLR384C, strain iki3, active compounds read low 0.979 | locus YLR418C, strain cdc73, active compounds read low 1.03 | locus YML016C, strain PPZ1, active compounds read low 1.05 | locus YML032C, strain rad52, active compounds read low 0.977 | locus YML120C, strain ndi1, active compounds read low 0.996 | locus YML124C, strain tub3, active compounds read low 1.02 | locus YMR058W, strain fet3, active compounds read low 0.996 | locus YMR078C, strain ctf18, active compounds read low 1.02 | locus YMR125W, strain sto1, active compounds read low 1.02 | locus YMR129W, active compounds read low 0.989 | locus YMR205C, strain PFK2, active compounds read low 0.954 | locus YMR223W, strain ubp8, active compounds read low 1 | locus YMR231W, strain pep5, active compounds read low 0.99 | locus YMR307W, strain GAS1, active compounds read low 1.06 | locus YNL067W, strain RPL9B, active compounds read low 1.02 | locus YNL071W, strain lat1, active compounds read low 0.999 | locus YNL153C, strain GIM3, active compounds read low 1.02 | locus YNL183C, strain NPR1, active compounds read low 0.992 | locus YNL209W, strain ssb2, active compounds read low 0.994 | locus YNL233W, strain BNI4, active compounds read low 1 | locus YNL248C, strain rpa49, active compounds read low 0.98 | locus YNL250W, strain rad50, active compounds read low 1.02 | locus YNL271C, strain bni1, active compounds read low 1.02 | locus YNL298W, strain CLA4, active compounds read low 1.02 | locus YNL307C, strain MCK1, active compounds read low 1.02 | locus YNL322C, strain KRE1 (second series), active compounds read low 0.986 | locus YNL322C, strain KRE1, active compounds read low 1.01 | locus YNR049C, strain mso1, active compounds read low 1 | locus YNR052C, strain pop2, active compounds read low 0.996 | locus YOL012C, strain htz1 1.32 | locus YOL147C, strain pex11, active compounds read low 1.02 | locus YOR001W, strain rrp6, active compounds read low 0.977 | locus YOR061W, strain CKA2, active compounds read low 1.03 | locus YOR069W, strain VPS5, active compounds read low 1.01 | locus YOR070C, strain gyp1, active compounds read low 0.972 | locus YOR080W, strain dia2, active compounds read low 1 | locus YOR083W, strain WHI5, active compounds read low 0.983 | locus YOR106W, strain vam3, active compounds read low 1.04 | locus YOR136W, strain idh2, active compounds read low 1.02 | locus YOR144C, strain elg1, active compounds read low 1.02 | locus YOR184W, strain ser1, active compounds read low 1.02 | locus YOR231W, strain MKK1, active compounds read low 1.06 | locus YOR265W, strain rbl2, active compounds read low 0.993 | locus YOR270C, strain vph1, active compounds read low 1.02 | locus YOR290C, strain snf2, active compounds read low 0.994 | locus YOR316C, strain cot1, active compounds read low 1.02 | locus YPL051W, strain arl3, active compounds read low 0.956 | locus YPL078C, strain atp4, active compounds read low 0.987 | locus YPL106C, strain sse1, active compounds read low 1.01 | locus YPL240C, strain hsp82, active compounds read low 1 | locus YPL256C, strain CLN2, active compounds read low 1.05 | locus YPR119W, strain clb2, active compounds read low 1.02 | locus YPR141C, strain kar3, active compounds read low 1.02 | locus YPR163C, strain tif3, active compounds read low 1.01 | locus YPR167C, strain met16, active compounds read low 1.03 | strain wtn01, active compounds read low 1.07
